Hits are enriched below; roughly 21% of the tested compounds scored in any of these assays.
TDP1 cell CPT: DT40-hTDP1 cell growth loss with CPT | 12% of 420,000 active | chicken DT40 Tdp1-/-;hTDP1 cells + 20 nM CPT, ATP luminescence, 48 h | Potency, µM (titrated, usually from 46.2 µM), for the others: at the highest dose activity change, negative = growth inhibition, most hits filed as inhibitors; further: potency means the concentration at half of the fitted maximal effect; nearly all actives have a fitted effect of over 55% in size
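Chicken DT40 Tdp1-/- cells stably complemented with human TDP1 were seeded at 400 cells/well in medium containing 20 nM camptothecin, exposed to pin-transferred compounds, and grown at 37 °C for at least 48 hr. Viability was read as ATP luminescence.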
IL-1B inflam inh: inhibitors of inflammasome signaling (IL-1 beta secretion) | 4.7% of 360,000 active | THP-1 LPS/ATP IL-1B secretion, AlphaLISA, 16 h; stronger effect = lower value | AID 743279 | activity change, % at 57.5 µM; in the data active means activity change below about -50%; inconclusive means mostly about -30% to -49%
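Secreted IL-1B measured by AlphaLISA bead assay after 16 h compound exposure of THP-1 cells; compounds (final up to 57.5 uM) added 1 h before LPS (250 ng/mL) and ATP (1.25 mM) stimulation; lower signal means less secretion.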
DT40 TDP1 no CPT: qHTS for Inhibitors of human tyrosyl-DNA phosphodiesterase 1 (TDP1): qHTS in cells in absence of CPT. Potency, µM (titrated, usually from 46.2 µM), without a hit: at the highest dose activity change, negative = growth inhibition, hits mostly inhibitors. AID 686978, 2013. 15% of 420,000 active. DT40 Tdp1-/- hTDP1 cells, no CPT, ATP luminescence, 48 h; further: potency means the concentration at half of the fitted maximal effect; nearly all actives have a fitted effect of over 55% in size
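Seeded 400 DT40-hTDP1 cells/well (vehicle DMSO, no 20 nM CPT); pinned compounds; ≥48 hr at 37 °C; CellTiter-Glo luminescence as viability measure.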
ELG1 repair inh: inhibitors of ELG1-dependent DNA repair in HEK293T cells | 2.3% of 330,000 active | HEK293T ELG1-luciferase reporter, luminescence, 16 h; DNA damage induced by 5-fluorouridine | Potency, µM (top dose mostly 46.1 µM), without a hit: top-dose activity change, negative = inhibition, actives largely listed as inhibitors | AID 504467; further: potency means the concentration at half of the fitted maximal effect; nearly all actives have a fitted effect of over 55% in size
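Quantitative HTS, concentration-response format. 2,000 cells/well co-treated with 5-fluorouridine and compound, 16 hr in 5% CO2 at 37 °C; ONE-Glo luminescence read after 30 min.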
RORgamma inh: ROR gamma (mouse) transcription inhibition; P51450; Drosophila S2 Gal4-RORgamma UAS-luciferase reporter, 20 h; Potency, µM (doses to about 53.6 µM), for the others: at the highest dose activity change, negative = inhibition, most hits filed as inhibitors; 5.4% of 310,000 active; AID 2551; further: potency means the concentration at half of the fitted maximal effect; nearly all actives have a fitted effect of over 60% in size
Target sequence (P51450 whole entry, looked up, the tested form may be a part): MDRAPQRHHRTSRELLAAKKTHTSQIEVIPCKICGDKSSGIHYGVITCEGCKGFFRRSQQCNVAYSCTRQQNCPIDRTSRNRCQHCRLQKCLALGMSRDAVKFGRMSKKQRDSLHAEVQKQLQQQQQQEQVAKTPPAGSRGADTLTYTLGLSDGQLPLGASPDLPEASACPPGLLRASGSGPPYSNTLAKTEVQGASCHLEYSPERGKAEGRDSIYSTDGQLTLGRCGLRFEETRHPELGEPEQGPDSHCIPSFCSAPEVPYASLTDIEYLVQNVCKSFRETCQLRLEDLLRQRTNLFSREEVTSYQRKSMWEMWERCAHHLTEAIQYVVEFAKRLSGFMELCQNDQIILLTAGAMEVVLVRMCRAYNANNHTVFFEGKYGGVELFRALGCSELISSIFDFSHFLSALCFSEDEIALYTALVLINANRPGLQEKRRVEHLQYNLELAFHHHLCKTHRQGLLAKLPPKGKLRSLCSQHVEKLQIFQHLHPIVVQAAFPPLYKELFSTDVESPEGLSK
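Luminescence from a UAS-regulated Photinus luciferase reporter in stably transfected Drosophila Schneider cells is measured; decreased signal marks ROR gamma inhibition. Fusion expression is induced by 700 uM copper sulfate for 20 hr.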
VP16 counter: Gal4-VP16 reporter inhibition counter-screen; Potency, µM (series often up to 53.6 µM), inactives show at the highest dose activity, negative = inhibition, actives largely listed as inhibitors; 3.5% of 310,000 active; Drosophila S2 Gal4-VP16 UAS-luciferase, luminescence, 20 h; AID 2546;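 further: Gal4-VP16 expression switched on by copper sulfate through the metallothionein promoter; potency means the concentration at half of the fitted maximal effect; nearly all actives have a fitted effect of over 50% in size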
The depositor's hits bear a star; ? = inconclusive; nt = no result given; ! = repeats disagree; [ ] = remark or other dose. Unless noted, the call rests on the fitted dose curve; in most records, active means well fitted curve in the direction sought with a large enough effect; inconclusive means small, poorly fitted or top-dose-only effect, or another doubt; inactive means no such curve, though single readings can be large; an effect the other way counts as inactive or inconclusive. On the % scale 0 is the no-effect control and ±100 the full control effect.

SMILES | TDP1 cell CPT | IL-1B inflam inh | DT40 TDP1 no CPT | ELG1 repair inh | RORgamma inh | VP16 counter
CCn1c(=S)[nH]c2sc3c(c2c1=O)CCCC3 | -8% | -5 | -17% | -5% | 0.45µM* | 0.63µM*
Cc1ccccc1N1C(=O)C2C3C=CC(C2C1=O)N(C)C3=O (stereo not drawn) | 3% | 17 | -2% | 8% | -5% | -14%
Cc1ccccc1-c1cc2nc(NCc3ccc(N(C)C)cc3)n(C)c(=O)c2s1 | ? | -9 | 16µM* | nt | nt | nt
COc1ccccc1N1CCN(C(=O)c2ccco2)CC1 | -4% | -8 | -1% | ? | -11% | -15%
O=C(Nc1nc2ccccc2n1CCN1CCCC1)C1CCCCC1 | -7% | -17 | -5% | 14% | 7.1µM* | 10µM*
Cc1ccc(OCC(=O)Nc2cccc(OCc3cc(=O)n4ccccc4n3)c2)cc1C | -6% | nt | -10% | nt | nt | nt
CC1CN(C(=O)c2ccc(Cl)c(S(=O)(=O)NCc3ccco3)c2)CC(C)O1 (stereo not drawn) | -11% | -12 | 4% | 1% | nt | nt
Nc1cccc(C(=O)Nc2ccc3nc(-c4cccnc4)[nH]c3c2)c1 | -21% | -15 | -8% | -3% | -4% | -16%
CCOC(=O)CNC(=O)CSc1nnc(-c2ccccc2)c(-c2ccccc2)n1 | 3% | 6 | -22% | -5% | 8% | 5%
CS(=O)(=O)N1CC2CCCN2c2ccc(C(F)(F)F)cc21 (stereo not drawn) | -5% | -9 | -26% | 7% | 0% | -14%
O=C(c1ccc2c(c1)OCO2)N(Cc1cc2ccc(F)cc2nc1N1CCC(O)CC1)CC1CCCO1 (stereo not drawn) | 5%[9.04 µM] | nt | ? | nt | nt | nt
C[C@@]12C=Cc3occc3[C@H]1CC[C@]13CC(=O)[C@@H](CC[C@H]12)C3 | nt | nt | nt | nt | -23% | -6%
COc1cc2c(cc1OC)CN(C(=O)c1ccc(S(=O)(=O)N3CCCCC3)cc1)CC2 | 26µM* | -2 | 16µM* | ? | 5% | -1%
O=C1CCCCC1Nc1ccc(Br)cc1 (stereo not drawn) | -14% | 0 | -19% | nt | nt | nt
COCC1=C(C(=O)OC(C)OC(=O)OC(C)C)N2C(=O)[C@@H](NC(=O)/C(=N\OC)c3csc(N)n3)[C@H]2SC1 (stereo partly drawn) | 3.3µM*! | 14 | 1.3µM*! | nt | nt | nt
O=C(CN1C2CCCC1CC(NC(=O)C1CCCCC1)C2)NCc1ccc(F)cc1 (stereo not drawn) | ? | 0 | 16µM* | 12µM* | 39% | ?
Brc1ccc(CNc2nc3ccccc3n2CCN2CCCCC2)cc1 | ? | ? | 23µM* | -3% | ? | -22%
Cc1ccc(C)c(NC(=O)CCC(=O)N/N=C/c2ccc[nH]2)c1 | -2% | -2 | 2% | 6% | 17% | -12%
CCOc1ccc(CCNC(=O)COC(=O)c2cc(OC)cc(OC)c2)cc1OCC | -3% | 30 | ? | 2% | 4% | 2%
Cc1ccc(NC(=O)CCS(=O)(=O)c2ccccc2)cc1S(=O)(=O)N1CCOCC1 | 8% | 0 | -6% | -1% | 9% | 6%
O=C(CCN1C(=O)/C(=C\c2ccccc2)SC1=S)N1CCOCC1 | 8.2µM* | -63* | 10µM* | -4% | -23% | 9%
Cc1ccc2ccc(C(Nc3ccccn3)c3ccccc3)c(O)c2n1 (stereo not drawn) | 23µM* | 63 | 18µM* | -15% | 5µM* | 4.5µM*
Cc1nn2cc(-c3ccc(-c4ccccc4)cc3)nc2s1 | 1% | -8 | -3% | ? | ? | ?
CC(=O)Nc1ccc(N(C(=O)c2ccccn2)C(C(=O)NC2CCCCC2)c2ccc(F)cc2)cc1 (stereo not drawn) | 1% | 12 | -4% | 1% | 9% | 5%
CCn1c(NC(=O)C2CCCCC2)nc2ccccc21 | 18µM* | -12 | 13µM* | 5% | 0.35µM* | 0.89µM*
SMILES | TDP1 cell CPT | IL-1B inflam inh | DT40 TDP1 no CPT | ELG1 repair inh | RORgamma inh | VP16 counter
CCc1ccccc1NC(=O)Cn1c(=O)n(CC(=O)NCCc2ccccc2)c(=O)c2ccccc21 | -23% | nt | -5% | nt | nt | nt
COc1ccc(-c2[nH]c(-c3ccc(C)cc3)nc2SCC(=O)Nc2nccs2)cc1 | ? | 15 | ? | ? | ? | 4%
CCOC(=O)c1cc(-c2ccccc2)n(-c2cccc(C(=O)Nc3cccc(SC)c3)c2)c1C | -13% | nt | -10% | nt | nt | nt
Cc1ccc([C@H]2N[C@]3(CCCN(Cc4ccc(Cl)cc4)C3=O)[C@H]3C(=O)N(Cc4ccccc4)C(=O)[C@@H]23)cc1 | ? | -27 | ? | nt | nt | nt
Cn1c(-c2ccccc2)cc(=NNS(C)(=O)=O)c2cc(S(=O)(=O)O)ccc21 | 0% | 4 | -3% | nt | nt | nt
CC1CCN(C(=O)C(C)Sc2nc(-c3ccccc3)cc(C(F)(F)F)n2)CC1 (stereo not drawn) | 26µM* | -29 | 29µM* | ? | 8% | 14%
O=C(Nc1ccc2nc(-c3ccccc3)[nH]c2c1)c1ccco1 | ? | 0 | 21µM* | ? | ? | -7%[0.365 µM]
CC(C)NC(=O)C1CCN(C2CCN(C(=O)c3cc4c(s3)CCCCC4)CC2)CC1 | ? | 5 | ? | -14% | 10µM* | 7.9µM*
COc1ccccc1CNc1ncncc1-c1ccccc1OC | ? | nt | ? | nt | ? | 16µM*
O=C(CCS(=O)(=O)c1cc(Br)cc2c1N(C(=O)C1CC1)CC2)N1CCN(c2ccccn2)CC1 | -17% | -21 | -21% | 0% | 10% | -7%
Nc1nc(-c2ccccc2)cn1/N=C/c1ccccc1 | ? | ? | 23µM* | ? | ? | -13%
O=C(COC(=O)CNC(=O)c1ccc([N+](=O)[O-])o1)Nc1ncc(Cl)cc1Cl | ? | -92* | -7% | 1% | nt | nt
Cc1c(C(=O)NC(C)c2ccccn2)oc2c(Cl)cccc12 (stereo not drawn) | -25% | 5 | ? | 29% | nt | nt
COc1ccc(S(=O)(=O)Nc2cc(SCC(=O)O)c(O)c3ccccc23)cc1 | 3.3µM* | -59* | 5.2µM* | 16µM* | ? | -21%
CNC(=O)C1CCN(S(=O)(=O)c2c(C)noc2/C=C/c2cccc(OC)c2)CC1 | 3% | -20 | -15% | ? | -8% | 1%

Bioassay records from PubChem.
